This passage reports growth results from PubChem BioAssay (NCI).

Experiment in all cases: NCI-60 one-dose screen, 48 h (100 = growth as untreated, 0 = no growth, -100 = all killed)
Conditions in all cases: 10 µM unless noted

The test system of experiment [1] is T-47D breast.
For experiment [2], the system named is BT-549 breast.
Experiment [3] deals with MDA-MB-435 melanoma.
Experiment [4] has as its system SW-620 colon.
Experiment [5] has as its system MCF7 breast.
The test system of experiment [6] is HCT-116 colon.
In experiment [7] the test system is HCC-2998 colon.
The subject of experiment [8] is KM12 colon.

The panel holds about 83,000 compounds, 20% with a hit somewhere; the sample as a whole holds those more often.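 For each line, cells grew in 96-well plates with the test compound present at a single concentration for 48 hours.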 A number with no mark means an inactive call. Calls of active or inactive are those of the source. Rule for the calls: active = growth percent below 10; inactive = the rest.

For `Brc1ccc(-c2nnc3c4[nH]ccc4ncn23)cc1`, the growth in experiment [1] is 57.6%; in experiment [2], 94.3%; in experiment [3], 97.8%; in experiment [4], 94%; in experiment [5], 75.8%; in experiment [6] it was 86.4%. The growth in experiment [7] was 96.6%; in experiment [8] it was 73.4%.

Consider `O=C(Oc1ccc(Cl)cc1[N+](=O)[O-])Oc1ccc(Cl)cc1[N+](=O)[O-]`, for which the growth in experiment [1] was 115%; in experiment [2] it was 119%; in experiment [3], 120%; in experiment [4], 109%; in experiment [5], 103%; in experiment [6] it was 113%. Also, the growth in experiment [7] was 108%; in experiment [8] it was 106%.

Turning to `Nc1ccc(Cl)c([N+](=O)[O-])c1`, the growth in experiment [1] was 91.9%; in experiment [2], 95.1%; in experiment [3], 95.1%; in experiment [4], 104%; in experiment [5] it was 101%; in experiment [6] it was 97.7%. Besides, the growth is 94.4% in experiment [7] and 96.1% in experiment [8].

Consider `CCN(CC)CC(C)Nc1ccc(C)c2sc3ccccc3c(=O)c12` (configuration not stated), for which the growth in experiment [1] is 53.6%; in experiment [2] it was 82.3%; in experiment [3] it was 59.1%; in experiment [4] it was 55.8%; in experiment [5] it was 32.6%; in experiment [6] it was 34.6%. The values for the growth in experiment [7] and in experiment [8] were 45.9% and 55%, respectively.

Take `CCCCOC(=O)c1cccc([N+](=O)[O-])c1`: the growth is 110% in experiment [1]; 104% in experiment [2]; 103% in experiment [3]; 103% in experiment [4]; 115% in experiment [5]; 113% in experiment [6]. In addition, the values for the growth in experiment [7] and in experiment [8] were 98.5% and 108%, respectively.

Take `C#CC(OC(=O)N(C)C)(c1ccccc1)c1ccc(F)cc1` (configuration not stated): the growth in experiment [1] was 100%; in experiment [2], 111%; in experiment [3] it was 120%; in experiment [4], 107%; in experiment [5], 113%; in experiment [6] it was 105%. The growth in experiment [7] was 86.3%; in experiment [8], 107%.

For the compound `CCn1cc(-c2[nH]c(=S)ncc2-c2ccc(Cl)cc2)c(-c2ccc(Br)cc2)n1`, the growth in experiment [1] was 59.3%; in experiment [2], 91.2%; in experiment [3], 85%; in experiment [4] it was 103%; in experiment [5], 84.8%; in experiment [6], 72.6%. The values for the growth in experiment [7] and in experiment [8] were 99.5% and 94%, respectively.

For the compound `CC(C)=CC/C=C(/C)[C@H]1CC[C@]2(C)[C@@H]1CC[C@@H]1[C@@]3(C)CCC(=O)NC(C)(C)[C@@H]3CC[C@]12C`, the growth in experiment [1] is -3.77% [100 µM] (active); in experiment [2], -0.884% [100 µM] (active); in experiment [3], -4.47% [100 µM] (active); in experiment [4], -58.8% [100 µM] (active); in experiment [5], 8.52% [100 µM] (active); in experiment [6] it was -37.4% [100 µM] (active). Further, the growth in experiment [7] was 5.26% [100 µM] (active); in experiment [8] it was -56% [100 µM] (active).

Turning to `Nn1c(Nc2ccc(S(=O)(=O)Nc3ncccn3)cc2)nnc(/C=C/c2c(O)ccc3ccccc23)c1=O`, the growth was 70.9% in experiment [1]; 101% in experiment [2]; 95.2% in experiment [3]; 94% in experiment [4]; 76.6% in experiment [5]; 89.9% in experiment [6]. The growth in experiment [7] was 114%; in experiment [8], 82.9%.

`Cc1ncc(C(=O)Nc2ccc(CN3CCN(C)CC3)c(C(F)(F)F)c2)cc1C#Cc1c(N)ncc2ccc(C#N)cc12`: the growth is 48.9% in experiment [1]; 51.4% in experiment [2]; 7.01% (active) in experiment [3]; 34.1% in experiment [4]; 29.5% in experiment [5]; 14.5% in experiment [6]. Besides, the growth is 58.4% in experiment [7] and 9.43% (active) in experiment [8].

`COc1cc(NCc2cn(-c3ccc(C(=O)O)cc3)nc2-c2ccc(C(=O)O)cc2)cc(OC)c1OC`: the growth in experiment [1] is 93.7%; in experiment [2], 96.2%; in experiment [3], 102%; in experiment [4] it was 92%; in experiment [5], 93.3%; in experiment [6] it was 97.5%. The growth in experiment [7] was 104%; in experiment [8], 100%.

On to `CCOC(=O)C(c1ccccc1)N1C(=O)c2ccccc2C1=O` (configuration not stated), for which the growth is 97.3% in experiment [1]; 90.3% in experiment [2]; 93.1% in experiment [3]; 97.4% in experiment [4]; 91.4% in experiment [5]; 98.5% in experiment [6]. The growth in experiment [7] is 98.4%; in experiment [8] it was 98.8%.

Take `COc1cc(NN=C(c2ccc(O)cc2)c2ccc(O)cc2)c([N+](=O)[O-])cc1[N+](=O)[O-]`: the growth in experiment [1] is -10.1% (active); in experiment [2], 111%; in experiment [3] it was 95.6%; in experiment [4], 98.9%; in experiment [5] it was 1.9% (active); in experiment [6], 1.31% (active). Also, the growth is 2.63% (active) in experiment [7] and 73.2% in experiment [8].

`CCN(CC)CCCNCc1cc(-c2ccccc2)nc2ccccc12`: the growth in experiment [1] is 53.4%; in experiment [2], 75.9%; in experiment [3], 53.3%; in experiment [4], 24.2%; in experiment [5] it was 35.7%; in experiment [6] it was 7.25% (active). The growth in experiment [7] was 101%; in experiment [8], 82.6%.
